Shown are actives, neighbours in structure and some others; about 0.57% of the full set was active somewhere.
ALOX12 inhib – inhibitors of human 12-lipoxygenase (ALOX12) | P18054 | Potency, µM (highest dose often 57.1 µM), inactives show at the highest dose activity change, negative = inhibition, most hits filed as inhibitors | AID 1452 | hit rate 0.12% among 150,000 | purified 12-hLO, xylenol orange hydroperoxide absorbance; further: potency means the concentration at half of the fitted maximal effect; nearly all actives have a fitted effect of over 55% in size
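Purified human 12hLO (150 nM), preincubated 15 min with compound, then 40 uM arachidonic acid for 30 min, room temperature, Hepes pH 7.0 with 0.01% Triton X-100. Hydroperoxide detected by ferrous iron/xylenol orange; 573/405 nm absorbance ratio gives reaction progress.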
15-hLO-2 inh – blocks human 15-lipoxygenase 2 activity; O15296; purified 15hLO-2, xylenol orange hydroperoxide absorbance; Potency, µM (top dose mostly 57.1 µM), inactives show at the top dose activity change, negative = inhibition, hits mostly inhibitors; hit rate 0.56% among 110,000; AID 881; further: potency means the concentration at half of the fitted maximal effect; nearly all actives have a fitted effect of over 60% in size
Target sequence (O15296 whole entry, looked up): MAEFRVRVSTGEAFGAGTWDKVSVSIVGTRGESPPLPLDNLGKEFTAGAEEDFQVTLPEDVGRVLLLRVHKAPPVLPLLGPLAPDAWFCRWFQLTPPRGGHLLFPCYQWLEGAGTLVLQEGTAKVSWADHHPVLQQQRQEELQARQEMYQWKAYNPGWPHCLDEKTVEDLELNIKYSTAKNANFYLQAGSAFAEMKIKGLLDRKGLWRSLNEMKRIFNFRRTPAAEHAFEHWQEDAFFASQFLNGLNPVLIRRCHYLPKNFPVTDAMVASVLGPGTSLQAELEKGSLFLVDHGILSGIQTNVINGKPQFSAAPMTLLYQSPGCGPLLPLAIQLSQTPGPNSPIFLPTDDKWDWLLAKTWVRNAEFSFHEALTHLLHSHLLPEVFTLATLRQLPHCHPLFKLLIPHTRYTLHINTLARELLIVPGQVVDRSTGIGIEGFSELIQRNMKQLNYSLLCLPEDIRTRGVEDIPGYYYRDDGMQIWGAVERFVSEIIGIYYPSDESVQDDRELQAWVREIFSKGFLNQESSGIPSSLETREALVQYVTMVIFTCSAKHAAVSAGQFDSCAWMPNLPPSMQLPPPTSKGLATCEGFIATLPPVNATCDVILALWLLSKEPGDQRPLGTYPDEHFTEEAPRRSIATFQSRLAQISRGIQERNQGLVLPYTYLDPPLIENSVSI
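Read-out: hydroperoxide product oxidises ferrous iron, measured as xylenol orange complex via the 573-to-405 nm absorbance ratio after 30 min. Reaction: 50 nM enzyme, 15 min compound preincubation, 45 uM arachidonic acid, 90 min RT, Hepes pH 7.5 with Triton X-100.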
IMPase inh – cell-permeable inhibitors of inositol monophosphatase (IMPase); inhibition (IP1 accumulation), % at 46.1 µM; CHO-M1 cells, IP1 accumulation, HTRF TR-FRET ratio; AID 901; P97697; 120,000 tested, under 10 active; active means well fitted curve in the direction sought with a large enough effect in the signal ratio, not every such curve was filed as active; inconclusive means small, poorly fitted or top-dose-only effect, or a change in a side signal; inactive means no such curve, though single readings can be large or run the other way; the % refers to the signal ratio;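 further: cells stimulated with carbachol in lithium chloride buffer; plate controls were DMSO basal wells for no effect and reference inhibitor wells for full effect; higher means more IMPase inhibition seen as more IP1 and lower FRET ratio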
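CHO-M1 cells (CHO stably expressing M1 receptor), compound up to 46 uM final, stimulated with carbachol (50 uM as added) in buffer with 50mM LiCl, pH 7.4, 30 min at 37C. Cytosolic IP1 read by TR-FRET; AC50 from Hill fits.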
IMPase Li inh – membrane-permeable IMPase blocker, potentiated with lithium; CHO-M1 cells, IP1 TR-FRET (IP-One), carbachol + lithium; Potency, µM (series often up to 59.4 µM), without a hit: at the top dose activity, negative = IMPase inhibition, hits mostly inhibitors; hit rate 0.35% among 210,000; AID 1457;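 further: IP1 builds up when IMPase is blocked and the TR-FRET signal falls; potency means the concentration at half of the fitted maximal effect; plate controls were basal vehicle for no effect and high inhibitor control for full effect; nearly all actives have a fitted effect of over 50% in size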
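Test compounds were applied to CHO-M1 cells previously cultured for 16–30 h at 2000 per well. A small lithium amount accompanied them; after 30 min at 37C, IP1 was quantified by TR-FRET.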
Active calls of the source: *; ? = inconclusive; . = not tested or not shown; [ ] = dose if it differs, or a comment. Unless noted, the call rests on the fitted dose curve; in most records, active means well fitted curve in the direction sought with a large enough effect; inconclusive means small, poorly fitted or top-dose-only effect, or another doubt; inactive means no such curve, though single readings can be large; an effect the other way counts as inactive or inconclusive. Unless noted, on the % scale 0 is the no-effect control and ±100 the full control effect.

SMILES	ALOX12 inhib	15-hLO-2 inh	IMPase inh	IMPase Li inh
COc1ccc(OC)c(C2CC(=O)N3CN(c4ccccc4F)CSC3=C2C#N)c1 (stereo unspecified)	31.6µM*	31.6µM*	6.0	8.7%[38.3 µM]
NS(=O)(=O)c1ccc(NC(=O)N2c3ccccc3Sc3ccccc32)cc1	15.8µM*	?	1.6	1.4%[38.3 µM]
Cc1nc(C)c(C(=O)C2=C(O)C(=O)N(CCN(C)C)C2c2ccccc2)s1 (stereo unspecified)	4.8%	-0.1%	-15.6	15.7%[38.3 µM]
O=C(Nc1nnc(C2CC2)s1)c1cc2c(s1)CCCCCC2	-5.8%	14.2%	1.4	10µM*
[Cu].[O-]/N=C1/C(=[OH+])Nc2ccccc21.[O-]Nc1c(O)[nH]c2ccccc12	-3.5%[11.4 µM]	-7.1%[11.4 µM]	.	.
Nc1ccc(N2CCCCCC2)cc1	-25.7%	12.6µM*	3.9	65.7%[38.3 µM]
Cc1csc(NC(=O)c2cc3c(s2)CCC3)n1	-18.2%	23.7%	5.7	-1.8%[38.3 µM]
COc1cc(C2CC(=O)N3CN(c4ccccc4C)CSC3=C2C#N)cc(OC)c1OC (stereo unspecified)	?	?	-3.7	-27.5%[38.3 µM]
O=C(O)CCC(=O)N1CCN(c2nc(-c3ccccc3Cl)c3cc(Br)ccc3n2)CC1	-5.2%	-18.0%	?	14.1µM*
C[C@@H](COc1ccc(/C=C\c2ccccc2)cc1)[N+](C)(C)C	-6.0%	-7.1%	22.2	.
Cc1ccc(C(=O)O)cc1N1C(=O)c2cccc3cc(Br)cc(c23)C1=O	-17.9%	-8.0%	?	2.24µM*
COc1ccc(OC)c(C2CC(=O)N3CN(c4cccc(Cl)c4C)CSC3=C2C#N)c1 (stereo unspecified)	?	10µM*	-6.1	-12.7%[38.3 µM]
O=C(c1cc2c(s1)-c1ccccc1OC2)N1CCN(c2ccccn2)CC1	-5.5%	15.0%	?	10µM*
C=CCOc1ccc2cccc(/C=N/NC(=O)c3cc4cc([N+](=O)[O-])ccc4s3)c2c1	-0.5%	10µM*	6.0	0.0%[38.3 µM]
O=C(Nc1ccsc1C(=O)NC1CCCCC1)c1ccc(F)cc1	0.6%	.	-10.5	28.2µM*
COC(=O)c1ccccc1N/C=C1\CCc2c(c(C)nn2-c2ccccn2)C1=O	-20.7%	2.51µM*	7.6	5.5%[38.3 µM]
COc1ccc(C(=O)Nc2ccc(N3CCN(c4ccc(OC)cc4)CC3)c(C#N)c2)cc1	6.4%	-5.8%	?	1.78µM*
Cc1ccc(CN=Cc2[nH]c3ccc(Br)c(Cl)c3c2O)cc1	?	?	-12.1	8.91µM*
COc1ccc(C(=O)CSc2nc(N)nc(SC)c2C#N)cc1	0.4%	-18.0%	-7.7	6.31µM*
Cc1cc(-c2ccc(N=Nc3cc(S(=O)(=O)O)c4ccccc4c3N)c(C)c2)ccc1N=Nc1cc(S(=O)(=O)O)c2ccccc2c1N	?	3.16µM*	.	-1.5%
COc1ccc(N2CCN(c3ccc(NC(=O)C4CCCCC4)cc3C#N)CC2)cc1	5.4%	-16.3%	-1.3	?
NS(=O)(=O)c1ccc(NS(=O)(=O)c2ccc(NC(=O)c3ccc(-c4ccccc4)cc3)cc2)cc1	3.8%	.	-1.6	-0.4%[38.3 µM]
CCN(CC)c1nc(-c2ccccc2Cl)c2cc(Br)ccc2n1	.	.	-16.2	.
COCC(=O)Nc1ccccc1C(=O)Nc1ccc(OC)cc1	0.3%	10.2%	3.6	31.6µM*
CC#CCN1c2ccccc2[C@]23C[C@@H](C(=O)OC)N(S(=O)(=O)c4ccc(C(F)(F)F)cc4)C2=NC(C(=O)OC)=C(C(=O)OC)[C@H]13	2.0%[11.4 µM]	.	.	0.9%
SMILES	ALOX12 inhib	15-hLO-2 inh	IMPase inh	IMPase Li inh
CCOC(=O)C1(C)/C(=N/Nc2ccc(Cl)cc2)C(=O)C(=O)N1c1ccccc1 (stereo unspecified)	?	?	4.5	10.3%[38.3 µM]
Cc1ccc(C(=O)NC(=S)Nc2ccc(Oc3ccc(Cl)cc3)cc2)cc1	-7.6%	12.6µM*	16.6	10.9%[38.3 µM]
COc1cc(OC)c(C2CC(=O)N3CN(c4ccccc4)CSC3=C2C#N)cc1OC (stereo unspecified)	-22.1%	10µM*	-4.1	-3.3%[38.3 µM]
C=C(C)CC1Nc2ccccc2NC1CC(=C)C (stereo unspecified)	-27.2%	25.1µM*	22.5	28.6%[38.3 µM]
Nc1c(C(=O)Nc2ccc(Br)cc2)sc2nc(-c3ccco3)ccc12	?	?	?	11.2µM*
CC(C)Nc1ncnc2ccc(Br)cc12	-5.3%	.	.	-10.4%
CSCCC(Nc1ncnc2ccc(Br)cc12)C(=O)O (stereo unspecified)	5.1%	-4.9%	-26.7	10µM*
CCOc1ccc(OCC)c(NC(=O)c2[nH]c(C)c(C(C)=O)c2C)c1	4.6%	-0.3%	-15.8	7.08µM*
NC(=O)c1ncn([C@@H]2O[C@@H](CO)[C@@H](O)[C@H]2O)c1O	-2.3%	-5.1%	0.5	.
CCC(CC)C(=O)Nc1cccc(S(=O)(=O)c2cccc(NC(=O)C(CC)CC)c2)c1	4.0%	8.5%	-9.9	11.2µM*
Cc1ccc(S(=O)(=O)N(CC(=O)O)Cc2cccc(C)c2)cc1	0.2%	.	.	.
COc1cccc2c(=O)n(CC(=O)Nc3cccc(F)c3)ccc12	-4.0%	-9.9%	-22.9	14.1µM*
CCN(CC)CCN1C(=O)C(O)=C(C(=O)c2sc(C)nc2C)C1c1cccnc1 (stereo unspecified)	1.4%	-6.2%	2.4	19.4%[38.3 µM]
CCN(CC)[C@@H](C)CN1c2ccccc2Sc2ccccc21	?	12.6µM*	14.0[20.6 µM]	18.2%
CCCN1C(=O)C2(C(C(=O)c3ccc(C)o3)=C(O)C(=O)N2CCCN2CCOCC2)c2ccccc21 (stereo unspecified)	-3.0%	2.3%	-26.6	10µM*
CO[C@@H]1/C=C\O[C@]2(C)Oc3c(C)c(O)c4c(O)c(cc(O)c4c3C2=O)NC(=O)/C(C)=C\C=C/[C@H](C)[C@@H](O)[C@H](C)[C@H](O)C(C)[C@H](OC(C)=O)[C@@H]1C (stereo partly specified)	.	.	.	-6.1%
COc1ccc2c(c1)CCC1C2CC[C@]2(C)[C@H](NCCCCCCN3C(=O)C=CC3=O)CC[C@@H]12 (stereo partly specified)	-2.4%	-17.7%	6.7	.
C/C=C1/C(=O)C[C@@H]2[C@H]3CCC4=CC(=O)CC[C@]4(C)[C@@H]3CC[C@]12C	.	.	.	6.1%
Cc1nn2c3ccccc3n(CC(=O)c3cccs3)c2nc1=O	.	.	.	3.98µM*
Cc1csc(NC(=O)c2cc3c(s2)-c2ccccc2OC3)n1	7.6%	.	-4.9	1.2%
NCC(O)COc1cccc2ccccc12 (stereo unspecified)	.	.	.	5.4%
Cc1ccccc1S(=O)(=O)Nc1nc2ccccc2nc1Cl	.	.	.	3.55µM*
Cc1nc(SC2CCOC2=O)c2c(C)c(C)sc2n1 (stereo unspecified)	2.6%	4.1%	?	7.08µM*
CC(CC1C(C#N)=C(N)SC(N)=C1C#N)c1ccccc1 (stereo unspecified)	-7.1%	20µM*	2.6	-25.3%[38.3 µM]
O=C(c1ccc(F)cc1)N1CCN(c2ncccn2)CC1	-1.7%	0.3%	9.0	3.5%[38.3 µM]
SMILES	ALOX12 inhib	15-hLO-2 inh	IMPase inh	IMPase Li inh
O=C(O)[C@@H]1[C@@H](C(=O)O)[C@@]23CCCC2=C2CC[C@@]3(C(=O)O)[C@@]3(C(=O)O)C[C@@]213	.	.	.	6.8%
CCc1ccccc1N1CSC2=C(C#N)C(c3cc(OC)c(OC)cc3OC)CC(=O)N2C1 (stereo unspecified)	?	10µM*	8.4	-22.6%[38.3 µM]
c1cncc(-c2nn[nH]n2)c1	-2.3%	-9.0%	2.8	4.1%[38.3 µM]
CCN(CC)CCN1C(=O)C(O)=C(C(=O)c2cc3ccccc3o2)C1c1cccnc1 (stereo unspecified)	-1.0%	-8.8%	?	10µM*
Nc1ccn([C@@H]2O[C@@H](CO)[C@@H](O)[C@H]2O)c(=O)n1	-1.6%	5.8%	0.8	.
COC(=O)CN1C(=O)S/C(=C/c2ccc(N3CCCCC3)o2)C1=O	-7.3%	12.6µM*	-3.4	18.2%[38.3 µM]

From PubChem
